# Screening data: PubChem BioAssay, several laboratories
# Compounds with a hit are over-represented: about 2.7% of the library has one in this group of screens.
# KLK7 zymogen act – proKLK7 (human) activation, primary screen; P49862; activation, % at 7 µM; AID 652039; purified proKLK7, EDANS-DABCYL substrate fluorescence; 100% is mature enzyme control, 0% vehicle; 370,000 tested, 0.9% active;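 active = activation above the mean of all tested compounds plus 3 SD, computed per campaign excluding outliers beyond control limits, cut at about 13% in these data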
# Neddyl block – inhibitors of human cullin neddylation. 360,000 tested, 0.58% active. calls only at 25 µM. AID 651699. TR-FRET cullin neddylation, biochemical. P61081+Q13564; in the data active = inhibition above about 36%
# Target sequence (P61081 whole entry, looked up): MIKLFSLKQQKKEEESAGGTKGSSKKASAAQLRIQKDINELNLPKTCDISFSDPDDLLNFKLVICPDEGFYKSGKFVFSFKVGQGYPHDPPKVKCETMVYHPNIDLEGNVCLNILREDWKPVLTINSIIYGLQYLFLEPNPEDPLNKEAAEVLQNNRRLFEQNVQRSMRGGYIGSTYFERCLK
# Target sequence (Q13564 whole entry, looked up): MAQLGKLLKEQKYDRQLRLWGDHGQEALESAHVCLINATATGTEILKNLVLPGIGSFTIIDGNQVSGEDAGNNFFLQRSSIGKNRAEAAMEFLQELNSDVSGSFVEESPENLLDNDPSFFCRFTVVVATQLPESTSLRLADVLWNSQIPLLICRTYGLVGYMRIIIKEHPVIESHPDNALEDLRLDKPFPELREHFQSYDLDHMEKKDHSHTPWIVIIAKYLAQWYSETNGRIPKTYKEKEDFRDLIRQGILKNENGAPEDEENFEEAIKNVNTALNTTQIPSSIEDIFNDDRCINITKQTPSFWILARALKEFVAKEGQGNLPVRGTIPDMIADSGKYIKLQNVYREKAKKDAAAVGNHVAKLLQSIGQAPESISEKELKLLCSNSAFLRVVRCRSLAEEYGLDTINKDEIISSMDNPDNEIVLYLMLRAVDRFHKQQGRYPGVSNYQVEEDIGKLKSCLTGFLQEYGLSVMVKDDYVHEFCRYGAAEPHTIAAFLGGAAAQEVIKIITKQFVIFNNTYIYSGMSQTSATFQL
# PfG6PD inh – PfG6PD (Plasmodium falciparum) enzyme inhibition | PfGluPho enzyme, NADPH resazurin-diaphorase fluorescence | inhibition, % at 20 µM | 350,000 tested, 0.78% active;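 active = inhibition reaching at least a set limit at 20 µM in the primary screen, cut at about 59% in these data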;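 note: 0% = DMSO wells with substrate and 100% = DMSO wells lacking glucose-6-phosphate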
# FAS TE block – blocks the thioesterase domain of human fatty acid synthase; 360,000 tested, 0.67% active; P49327; inhibition, % at 15 µM; recombinant FAS-TE, OMFH fluorogenic substrate, fluorescence endpoint;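 active = compounds whose normalised, plate-corrected inhibition of enzyme fluorescence in the single-dose primary screen is 50% or more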;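 note: 0% = DMSO with enzyme and 100% = substrate without enzyme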
# FAS-TE conf – FAS thioesterase (human) inhibition, confirmation; shares compounds with FAS TE block; recombinant FAS-TE, OMFH fluorogenic substrate, fluorescence; inhibition, % at 15 µM; 2,300 tested, 45% active; AID 624325;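 active = compounds inhibiting the enzyme by at least 50% at 15 µM in any one of the replicates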;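 note: 0% = enzyme with DMSO only and 100% = wells lacking enzyme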
# * = called active by the depositor; i = inactive; . = no result shown.
SMILES,KLK7 zymogen act,Neddyl block,PfG6PD inh,FAS TE block,FAS-TE conf
O=Cc1s/c(=N\S(=O)(=O)c2ccccc2)n(CCCCl)c1Cl,-0.3,i,40.1,76.0*,83.2*
O=C(NCCc1ccccc1)OCc1cn(Cc2cccc(C(F)(F)F)c2)nn1,0.2,.,.,.,.
CN(C)Cc1c(O)ccc2c(=O)c(-c3ccccc3Cl)c(C(F)(F)F)oc12,7.3,i,-9.6,-5.8,.
C[C@@H]1CN([C@H](C)CO)C(=O)c2cc(NC(=O)Nc3ccc(F)cc3)ccc2O[C@@H](C)CCCCO[C@H]1CN(C)S(=O)(=O)c1cccs1,-0.1,i,17.7,81.2*,77.8*
Cc1ccc(C(=O)NCC(=O)OCc2nnc(-c3ccc([N+](=O)[O-])cc3)o2)cc1,0.6,i,-1.4,67.9*,53.1*
COc1ccc(COC(=O)c2cc([N+](=O)[O-])ccc2N2CCOCC2)cc1F,0.0,i,7.4,54.2*,7.8
CCCCCn1c(=NC(C)=O)c(C#N)cc2c(=O)n3ccccc3nc21,6.2,.,-4.8,61.2*,23.3
Cc1cc(=O)oc2cc(OCc3ccc(S(=O)(=O)N4CCOCC4)cc3)ccc12,-0.4,i,4.4,67.0*,13.8
CCCCOc1ccc(-c2c(C#N)c(N)nc(SCC(N)=O)c2C#N)cc1,-3.1,i,11.4,75.9*,92.2*
O=C(C[C@H]1C[C@H](C(=O)N2CCOCC2)[C@@]2(CCC3CCCC3)c3[nH]c4ccc(Cl)cc4c3CCN2C1=O)NCCc1ccccn1,-0.3,i,16.2,82.8*,92.5*
CCn1c(SCC(=O)Nc2ncc(C(F)(F)F)cc2Cl)nnc1-c1cccc(C)c1,0.3,i,9.1,79.8*,81.4*
CCOC(=O)[C@@]12CCCC3=C1N(CCC3)C(=O)[C@H]2CC(=O)N1CCC(c2ccccc2)CC1,-0.1,.,.,.,.
COc1ccc(C2CC(c3ccccc3)=NN2C(=O)COC(=O)c2cccc(S(=O)(=O)N(C)C)c2)cc1 (stereo not given),-0.7,i,-10.8,71.8*,-0.2
COc1ccc(NC(=S)N2CCC3CC2c2c(Cl)cccc23)c(OC)c1 (stereo not given),-0.5,i,-12.1,9.2,.
COc1ccc(CNC(=O)C(c2ccncc2)N(C(=O)Cc2cccs2)c2ccccc2)cc1 (stereo not given),0.2,i,-3.8,0.3,.
O=[N+]([O-])c1ccc(C(=S)N2CCN(c3ccc(F)cc3)CC2)cc1,0.3,i,54.1,21.1,.
CC(C)(C)OC(=O)NCCc1onc(-c2cccc([N+](=O)[O-])c2)c1C(=O)O,1.0,i,-7.6,81.1*,87.0*
CCOC1=C2CN(S(=O)(=O)c3ccc(C)cc3)[C@H](c3ccccc3)C[C@H]2n2c(=O)n(-c3ccccc3)c(=O)n2C1,0.0,i,.,69.9*,14.0
C[C@H](O)[C@@H]1CN2CCc3c([nH]c4c(-c5ccccc5)cccc34)[C@@H]2C[C@@H]1N(C)C(=S)NCCc1ccccc1,1.2,.,.,.,.
S=C(Nc1ccc(Cl)cc1)OC1CCC12CCC(c1ccccc1)CC2 (stereo not given),0.2,.,.,.,.
Cc1sc2nc(-c3ccco3)oc(=O)c2c1C,-0.7,.,-0.1,29.1,.
Cc1ccc2[nH]c3c(N4CCc5ccccc5C4)ncnc3c2c1,-1.4,i,35.8,2.9,.
COc1ccc2c(c1)[C@H]1[C@H](CO2)[C@H](c2ccccc2)[C@]2(C)C(=O)Nc3ccc(Br)cc3C(=O)N12,-0.8,i,-0.9,32.8,.
O=c1[nH]c(C2CCCN(S(=O)(=O)c3cccc(Cl)c3)C2)nc2c1nnn2Cc1ccc2c(c1)OCCO2 (stereo not given),-0.1,i,-14.2,53.6*,15.8
Cc1cccc(C)c1Cn1c(C)c(C(=O)NCc2ccc([N+](=O)[O-])cc2)sc1=O,1.1,i,.,60.9*,62.2*
SMILES,KLK7 zymogen act,Neddyl block,PfG6PD inh,FAS TE block,FAS-TE conf
O=C1Nc2ccccc2C12Nc1ccccc1-c1nc3ccccc3n12 (stereo not given),0.1,i,29.3,-1.0,.
FC(F)(F)c1ccc2c(c1)N1CCCC1CN2 (stereo not given),0.8,i,-7.5,3.9,.
CCOC(=O)c1ccc(S(=O)(=O)N2CCC(N3CCCCCC3)CC2)cc1,-0.1,i,-6.3,-8.2,.
Cc1nc(N2CCN(c3ccccn3)CC2)c2c(C)c(C(=O)Nc3c(C)cc(Br)cc3C)sc2n1,-0.6,i,-8.2,73.1*,15.1
CCCCNC(=O)CSc1nc2ccccc2n1S(=O)(=O)c1ccc(Br)cc1,-0.4,i,-1.5,0.3,.
Cc1ccc([N+](=O)[O-])cc1NC(=O)CCSc1ccc(Cl)cc1,0.9,i,15.0,66.2*,62.2*
CN(C)[C@H]1CCN(c2ccc3c(c2)O[C@H]2CCN(C2)S3(=O)=O)C1,-0.2,.,.,.,.
CCCCCC(=O)OCc1ccc(C2=CC(=O)CC(C)(C)C2=O)cc1,0.7,i,28.0,64.4*,56.4*
Cc1ccc(-n2c(SCC(=O)Nc3ccc(OCc4ccccc4)cc3)nnc2-c2cnccn2)cc1,0.5,.,.,.,.
CCOCCCNC(=O)C(NC(=O)CNC(C)=O)c1ccc(Cl)cc1 (stereo not given),0.7,i,5.0,-3.3,.
CC1(C)Cc2c(C#N)c(NCc3ccco3)nc(-c3ccco3)c2CO1,1.2,i,12.7,-2.3,.
CCOC(=O)CC[C@H]1CC[C@]2(CCCN(Cc3ccccc3)C2)O1,-1.1,.,.,.,.
CCOC(=O)c1sc2nccc(N(C)C)c2c1N=CNOC,0.1,i,-0.1,3.3,.
CCC(=O)Nc1cccc(-c2cn3ccsc3n2)c1,0.8,i,1.2,-0.9,.
Cc1ccccc1-c1nc2sc(C)c(C)c2c(=O)o1,-0.7,i,-4.3,52.6*,38.8
O=C(COC(=O)c1cc(Cl)ccc1O)NCCNC(=O)COC(=O)c1cc(Cl)ccc1O,4.5,.,-16.0,-7.8,.
Cc1cc(OC(C)CCN2CCC(C(O)(c3ccccc3)c3ccccc3)CC2)ccc1Br (stereo not given),-0.4,.,.,.,.
CCCC(=O)Nc1nc(-c2ccc3c(c2)CCN3S(C)(=O)=O)cs1,-0.2,i,23.4,46.8,.
Cn1c(=O)c2c3c(sc2n2c(SCC(N)=O)nnc12)CC(C(C)(C)C)CC3 (stereo not given),-0.2,i,18.5,56.1*,41.2
COc1ccc([N+](=O)[O-])cc1C(=O)NCCOc1ccc(Cl)cc1,0.1,i,-2.9,62.7*,68.3*
CCOC(=O)c1sc(NC(=O)c2cc(-c3ccc(C)cc3)nc3ccccc23)c(C#N)c1C,0.4,i,55.4,27.3,.
Cc1ccccc1CS(=O)(=O)c1nnc([C@H](Cc2ccccc2)NC(=O)OC(C)(C)C)o1,1.2,i,29.6,63.6*,26.8*
Cc1ccc(NC(=O)CSc2nc3nn(-c4ccccc4)c(=O)c-3c3n2CCCCC3)cc1F,0.1,i,8.1,74.4*,31.1
N#Cc1cc(-c2ccccc2)nc(Oc2ccccc2)n1,0.3,i,10.4,68.7*,45.3*
CN(C)CC(=O)N[C@@H]1C[C@@H]2O[C@@H](CO)CC[C@@H]2O[C@@H]1CCc1ccc(-c2ccc(F)cc2)cc1,0.2,.,.,.,.
